Experimental data taken from the supplement of paper PMC10338343.
± gives the standard deviation. Over roughly 5,500 sequences, “pre-steady-state target cleavage rate” has its median near 0.1; the highest 2% begin near 0.64. For the sample, the highest values were picked, then their nearest neighbours and some sequences at random.

Test system: MIWI (PIWIL1) piRISC loaded with piRNA #2 (30 nt)
Assay: pre-steady-state target cleavage rate (min^-1); MIWI and MILI are mouse PIWI proteins and EfPiwi is from a freshwater sponge; tags in brackets are library labels; higher = faster piRNA-guided slicing of the target
Details: guide: piRNA #2 5'p-UUAGGUAACCCAGUAGAUCCAGAGGAAUUC; auxiliary factor: 500 nM mouse GTSF1
Method: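 Cleave-'n-Seq: a library of target RNAs (target site embedded in constant flanks, ACAGCATTCCGCGTTAGTGATATCCG... 5' flank; DNA-blocked outside the site) at 0.1 nM was incubated with 1 nM active mouse MILI or MIWI piRISC (synthetic 5'-monophosphorylated piRNA guide) with or without 500 nM mouse GTSF1 at 33 °C for 1 min to 16 h. Uncleaved targets were sequenced and normalised to non-target controls, and the pooled three trials were fitted to a burst-and-steady-state model to give the pre-steady-state cleavage rate (min^-1; k3 is constrained to at most 1e-4). Sequence is the target site only; target names encode pairing extent (gX:gY) and contiguous / 1-mismatch / 2-mismatch / bulge geometry. Fits with R² ≤ 0 are excluded.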

Row | Sequence | pre-steady-state target cleavage rate
1 | CUUAACCUCUGGAUAUACUGGGUUACCUAA | 0.552 ± 0.042
2 | CUAUUCCUCAGGAUCUACUGCGUUACCUAA | 0.561 ± 0.069
3 | CUUAUCCUCUGGAUCUACUGGAUUACCUAA | 0.402 ± 0.049
4 | CUUAUCCUCUGGAUCUACUCGGUUACCUAA | 0.0981 ± 0.018
5 | CAAUUCCACUGGUUCUACUGGGUUACCUAA | 0.593 ± 0.041
6 | CUUAAGGACUCGAUCUACUGGGUUAGCUAA | 0.00705 ± 0.0047
7 | CUUAUCCUCUGGAUCUUCUGGGUUACCUUA | 0.289 ± 0.053
8 | CUUAAGGUCUGGUUCUAGUGGGUUACCUAA | 0.0776 ± 0.014
9 | CUUAAGCUCUGGAUCUACUGGGUUACCUCAA | 0.0988 ± 0.015
10 | CUUUUCCUCUCGAUCAACUGGGUUACCUAA | 0.553 ± 0.039
11 | GUAUUCCUCUGGAUCUACUGGGUUACGUAA | 0.377 ± 0.057
12 | CUAUUCCUCUGGAUCUACUGGGUUAACUAA | 0.349 ± 0.071
13 | CUAUUCCUCUCCAUCUACUGGGUUACCUAA | 0.647 ± 0.051
14 | GAAUUCCUCUCGAUCAACUGGGUUACCUAA | 0.63 ± 0.051
15 | CUAUUCCUCUGGAUCUACUGGGUUACCUAA [g2:g28:cont:t1A] | 0.388 ± 0.062
16 | CUAAUCCUCUCGAUCUACUGGGUUACCUAA | 0.631 ± 0.042
17 | CAAUUCCUCUCGAUCUACUGCGUUACCUAA | 0.907 ± 0.084
18 | CUUAACCACUGGAUCUACUCGGUUACCUAA | 0.0483 ± 0.01
19 | CUUAACCUCUGGAUCUACUGGGUAAGCUAA | 0.05 ± 0.0099
20 | CUUUUCCUCUCGAUCUACUGGGUUACGUAA | 0.746 ± 0.034
21 | CUUUUCCUCUGGUUCUACUGGGUUUCCUAA | 0.522 ± 0.19
22 | CUUAAGGAGAGGAUCUACUGGGUUAACCUAA | 0.00722 ± 0.0036
23 | CUUAACCACUGGAUCUACUGGGUUACGUAA | 0.402 ± 0.031

Row | Sequence | pre-steady-state target cleavage rate
24 | CUUAAGGAGUGGGAUCUACUGGGUUACCUAA | 0.0146 ± 0.0073
25 | CUUAUCCUCUGGAUCUACUGGGAUUCCUAA | 0.103 ± 0.04
26 | CUUAAGUUCUGGAUCUACUGGGUUACCUAA | 0.274 ± 0.04
27 | CUUAAGGAGAGGAUCUACUGGGUUACCUAC [g2:g20:cont:t1C] | 0.0183 ± 0.0054
28 | CAAUACCUCAGGAUCUACUGGGUUACCUAA | 0.656 ± 0.061
29 | CUUUUCCUCUGGAUCUACACCGUUACCUAA | 0.0786 ± 0.0085
30 | GAAUUCCACUGGAUCUACUCGGUUACCUAA | 0.193 ± 0.022
31 | CUUAACCUCAGGAUCUAGUGGGUUACCUAA | 0.128 ± 0.017
32 | GAAUUCCUCUGGAUCUACUGGGUUACAUAA | 0.64 ± 0.057
33 | GAAUUCCUCUGGAUCUACUCGCUUACCUAA | 0.00392 ± 0.0028
34 | CUUAAGGACUGGAUCUUCUGGGUUACCUAA | 0.0593 ± 0.037
35 | CAAUUCCUCAGGAUCUACUGGGUUACCUAA | 0.695 ± 0.062
36 | CUAUUCCUCACCAUCUACUGGGUUACCUAA | 0.384 ± 0.049
37 | GAAUUCCUCUGGAUCUACUGGGUGACCUAA | 0.244 ± 0.038
38 | GAAUUCCUCUGGUCUACUGGGUUACCUAA | 0.301 ± 0.059
39 | CUUAUCCUCUGGAUCUACUGGGUUACCUAA [g2:g26:cont:t1A] | 0.414 ± 0.063
40 | GAAUUCCUCUGGAUCUACUGGGAUACCAAA | 0.192 ± 0.06
41 | GAAUUCCUCUGGAACUACUGGGUUUCCUAA | 0.646 ± 0.21
42 | CUUAAGGACUGGAUCUACUAGGUUACCUAA | 0.0835 ± 0.039
43 | CAAUUCCACUGGAUCUACUGGGUUACCAAA | 0.456 ± 0.083
44 | CUAUUCCUCCUGGAUCUACUGGGUUACCUAA | 0.613 ± 0.06
45 | GAAUUCCACAGGAUCUACUGGGUUACCUAA | 0.408 ± 0.05
46 | CUUAUCCUCUGGAUCUACAGGGUAACCUAA | 0.128 ± 0.023

Row | Sequence | pre-steady-state target cleavage rate
47 | CAAUUCCUCUGGAUACUACUGGGUUACCUAA | 0.519 ± 0.068
48 | GAAUUCCUCUAGAUCUACUGGGUUACCUAA | 0.731 ± 0.05
49 | CUAUUCCACUGGAUCUACUGGGUUAGCUAA | 0.16 ± 0.04
50 | CAAUUCCUCUGGAACUACUGGGUUUCCUAA | 0.348 ± 0.1
51 | CAAUACCUCUGGAUCUACUGGGUUACCUAA | 0.395 ± 0.06
52 | GAAUUCCUCAGGAUCUACUGGGUUACGUAA | 0.738 ± 0.062
53 | CUUAUCCUCUGGAUCUACUGGGUUACCAUA | 0.497 ± 0.069
54 | CUAUUCCUCUGGAUCUACUGGGUUACCAAA | 0.477 ± 0.061
55 | CUAUUCCUCUGGAUCUACUGGUGUUACCUAA | 0.00505 ± 0.0032
56 | CUAUUCCUGUGGAUCUACUGGCUUACCUAA | 0.0662 ± 0.017
57 | GAAUUCCUCUCGAUCUUCUGGGUUACCUAA | 0.62 ± 0.064
58 | CUUUUCCUCUCGAUCUACUGGGUUACCUAA | 0.602 ± 0.04
59 | CAAUACCUCUGGAUCUACUGGGUUACGUAA | 0.567 ± 0.059
60 | CUAUUCCUCUGGAAGUACUGGGUUACCUAA | 0.631 ± 0.046
61 | CUAUUCCACUGGAUCUACUGGGUUACGUAA | 0.481 ± 0.066
62 | CUAUUCCUCUUGAUCUACUGGGUUACCUAA | 0.767 ± 0.04
63 | CAAUUCCUCAGGAUCUACUGCGUUACCUAA | 0.674 ± 0.071
64 | GAAUUCCUCUGCUUCUACUGGGUUACCUAA | 0.48 ± 0.04
65 | CAAUUCCUCUGAGAUCUACUGGGUUACCUAA | 0.545 ± 0.057
66 | CUUAUACCUCUGGAUCUACUGGGUUACCUAA | 0.389 ± 0.061
67 | CAAAUCCUCUGGAUCUACUGGGUUACGUAA | 0.555 ± 0.064
68 | CUUAAGGUCUGCAUCUAGUGGGUUACCUAA | 0.0327 ± 0.0059
69 | GAAUUCCUCAGGAUCUACUGGGUUACCUAA | 0.483 ± 0.048

Row | Sequence | pre-steady-state target cleavage rate
70 | GAAUUCCUCUGGAUACUACUGGGUUACCUAA | 0.373 ± 0.056
71 | CUUAAGGUCUGGAUCUACUGGGUUUGCUAA | 0.0859 ± 0.018
72 | GAAUUCCACUGGAUCUACUGCGUUACCUAA | 0.744 ± 0.063
73 | GUAUACCUCUGGAUCUACUGGGUUACCUAA | 0.642 ± 0.23
74 | CUUAUCCUCUGGAUCUACUGGGUUACCAUAA | 0.452 ± 0.06
75 | CUUAACCUCUGGAUCUACUGGAGUUACCUAA | 0.00317 ± 0.0031
76 | CUAUUCCUCUCGAUCUACUGGGUUACGUAA | 0.935 ± 0.047
77 | CAAUUCCUCUGGAUCUACUGGGUUACCAUAA | 0.588 ± 0.078
78 | CAUUUCCUCUCGAUCUACUGGGUUACCUAA | 0.808 ± 0.052
79 | GAAUUCCUCUGGAUCUUCUGGGAUACCUAA | 0.108 ± 0.018
80 | CUAUUCCUCUGAGAUCUACUGGGUUACCUAA | 0.471 ± 0.042
81 | CUUUUCCUCUGGAUCUACUGGGUAACCAAA | 0.13 ± 0.034
82 | CUAUUCCUCUGGUUCUACUGGGUAACCUAA | 0.156 ± 0.033
83 | CUUUUCCGUCUGGAUCUACUGGGUUACCUAA | 0.385 ± 0.039
84 | GAAUUCCUCUCGAUCUACUGGGUUUCCUAA | 0.524 ± 0.06
85 | CUUAUCCUCUGGAUCUACUGGGUUACCGUAA | 0.344 ± 0.063
86 | CAAUUCCUCUCGAUGUACUGGGUUACCUAA | 0.672 ± 0.056
87 | CUUAAGGUCUGGAUCUACUGCGUUUCCUAA | 0.0557 ± 0.014
88 | GAAUUCCUCUGGAUCUACUGGAGUUACCUAA | 0.00576 ± 0.0035
89 | CUUUUCCUCUGGCAUCUACUGGGUUACCUAA | 0.331 ± 0.089
90 | GAAUUCCUCUGGAUGUACAGGGUUACCUAA | 0.413 ± 0.029
91 | CUAUUCCUCUGGAACUACUGGGUUACGUAA | 0.47 ± 0.031
92 | CUUAACCUCUCGAUCUACUGGCUUACCUAA | 0.173 ± 0.016
